Measurements as given in PubChem BioAssay AID1159580 (chemical genetic matrix, 2015).
The whole screen tested about 5,500 compounds, of which about 2,000 (36%) were called active. About 18% were inconclusive and are not listed. Cut-off read from the data, not from the text of the source: active = normalized growth mostly below about 0.91 (no sharp cut-off); inconclusive = no clear call, values can overlap the other calls; inactive = mostly above about 0.92. This is one part of the list.

Assay: chemical genetic growth profiling, strain panel (AID 1159580);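 note: tested at 20 µM; growth read once vehicle control cultures reached saturation at 30 °C; 1 = growth at the plate median or of vehicle wells; lower values mean less growth of the strain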
Conditions: growth OD
[1] = S. cerevisiae deletion strains, locus YHR030C, strain SLT2, hits give low values
[2] = S. cerevisiae deletion strains, locus YJL095W, strain BCK1, hits give low values

Measured: normalized growth

C=Cc1c(C)c2cc3nc(c4c5[nH]c(cc6nc(cc1[nH]2)C(C)=C6CC)c(C)c5C(=O)[C@@H]4C(=O)OC)[C@@H](CCC(=O)OC/C=C(\C)CCCC(C)CCCC(C)CCCC(C)C)[C@@H]3C (some centres undefined)
inactive: [1] 0.987 | S. cerevisiae deletion strains, locus YHR079C, strain IRE1, hits give low values 0.972 | [2] 0.978 | S. cerevisiae deletion strains, locus YJR066W, strain TOR1, hits give low values 0.934 | S. cerevisiae deletion strains, locus YLR113W, strain HOG1, hits give low values 0.957 | S. cerevisiae deletion strains, locus YNL183C, strain NPR1, hits give low values 0.935 | S. cerevisiae deletion strains, locus YOR231W, strain MKK1, hits give low values 0.954 | S. cerevisiae deletion strains, locus YPL256C, strain CLN2, hits give low values 0.965

CCC(C)C(=O)O[C@H]1[C@H](O)C2C(CN3CC(C)CCC3[C@@]2(C)O)C2C[C@]34O[C@]5(O)C(OC(=O)C(C)(O)C(C)O)CC[C@@]3(C)C5C(OC(C)=O)[C@@H](OC(C)=O)C4[C@@]21O (some centres undefined)
inactive: S. cerevisiae deletion strains, locus YAL013W, strain DEP1, hits give low values 1.01 | S. cerevisiae deletion strains, locus YBR021W, strain FUR4, hits give low values 0.996 | S. cerevisiae deletion strains, locus YBR229C, strain ROT2, hits give low values 1 | S. cerevisiae deletion strains, locus YCL029C, strain bik1, hits give low values 1 | S. cerevisiae deletion strains, locus YDL035C, strain GPR1, hits give low values 1.02 | S. cerevisiae deletion strains, locus YDL074C, strain BRE1, hits give low values 1.01 | S. cerevisiae deletion strains, locus YDL101C, strain DUN1, hits give low values 1.01 | S. cerevisiae deletion strains, locus YDL134C, strain PPH21, hits give low values 1.01 | S. cerevisiae deletion strains, locus YDL185W, strain tfp1, hits give low values 0.999 | S. cerevisiae deletion strains, locus YDL192W, strain arf1, hits give low values 1 | S. cerevisiae deletion strains, locus YDR101C, strain arx1, hits give low values 0.986 | S. cerevisiae deletion strains, locus YDR150W, strain NUM1, hits give low values 1.01 | S. cerevisiae deletion strains, locus YDR162C, strain NBP2, hits give low values 1.01 | S. cerevisiae deletion strains, locus YDR318W, strain mcm21, hits give low values 0.998 | S. cerevisiae deletion strains, locus YDR388W, hits give low values 1 | S. cerevisiae deletion strains, locus YDR502C, strain sam2, hits give low values 0.996 | S. cerevisiae deletion strains, locus YEL061C, strain CIN8, hits give low values 1.01 | S. cerevisiae deletion strains, locus YER110C, hits give low values 0.994 | S. cerevisiae deletion strains, locus YER155C, strain BEM2, hits give low values 1 | S. cerevisiae deletion strains, locus YER167W, strain BCK2, hits give low values 1.07 | S. cerevisiae deletion strains, locus YGL078C, strain dbp3, hits give low values 1 | S. cerevisiae deletion strains, locus YGL086W, strain mad1, hits give low values 1 | S. cerevisiae deletion strains, locus YGL248W, strain PDE1, hits give low values 1.01 | S. cerevisiae deletion strains, locus YGR078C, strain PAC10, hits give low values 1.01 | S. cerevisiae deletion strains, locus YGR135W, strain pre9, hits give low values 0.997 | S. cerevisiae deletion strains, locus YGR229C, strain SMI1, hits give low values 1.03 | S. cerevisiae deletion strains, locus YGR252W, strain gcn5, hits give low values 1.01 | [1] 1 | S. cerevisiae deletion strains, locus YHR079C, strain IRE1 (second series), hits give low values 0.998 | S. cerevisiae deletion strains, locus YHR094C, strain hxt1, hits give low values 1 | S. cerevisiae deletion strains, locus YHR129C, strain ARP1, hits give low values 1 | S. cerevisiae deletion strains, locus YHR200W, strain rpn10, hits give low values 1 | S. cerevisiae deletion strains, locus YIL066C, strain RNR3, hits give low values 1.01 | S. cerevisiae deletion strains, locus YIL073C, strain SPO22, hits give low values 1.02 | S. cerevisiae deletion strains, locus YIL125W, strain kgd1, hits give low values 1.01 | S. cerevisiae deletion strains, locus YIR030C, strain dcg1, hits give low values 0.991 | [2] 0.994 | S. cerevisiae deletion strains, locus YJL134W, strain LCB3, hits give low values 1.01 | S. cerevisiae deletion strains, locus YJL168C, strain set2, hits give low values 1 | S. cerevisiae deletion strains, locus YJL187C, strain SWE1 (second series), hits give low values 1.01 | S. cerevisiae deletion strains, locus YJR043C, strain POL32, hits give low values 0.984 | S. cerevisiae deletion strains, locus YJR075W, strain HOC1, hits give low values 1.01 | S. cerevisiae deletion strains, locus YKL009W, strain mrt4, hits give low values 1 | S. cerevisiae deletion strains, locus YKL068W, hits give low values 1.01 | S. cerevisiae deletion strains, locus YKL085W, strain MDH1 (second series), hits give low values 1 | S. cerevisiae deletion strains, locus YKL085W, strain MDH1, hits give low values 1 | S. cerevisiae deletion strains, locus YKL190W, strain CNB1, hits give low values 1.01 | S. cerevisiae deletion strains, locus YKR001C, strain vps1, hits give low values 0.98 | S. cerevisiae deletion strains, locus YLR039C, strain RIC1, hits give low values 1 | S. cerevisiae deletion strains, locus YLR058C, strain SHM2, hits give low values 1.01 | S. cerevisiae deletion strains, locus YLR102C, strain apc9, hits give low values 1 | S. cerevisiae deletion strains, locus YLR262C, strain YPT6, hits give low values 0.996 | S. cerevisiae deletion strains, locus YLR268W, strain sec22, hits give low values 0.981 | S. cerevisiae deletion strains, locus YLR330W, strain CHS5, hits give low values 1.02 | S. cerevisiae deletion strains, locus YLR342W, strain FKS1 (second series), hits give low values 1 | S. cerevisiae deletion strains, locus YLR371W, strain rom2, hits give low values 1 | S. cerevisiae deletion strains, locus YLR418C, strain cdc73, hits give low values 1 | S. cerevisiae deletion strains, locus YML016C, strain PPZ1, hits give low values 1 | S. cerevisiae deletion strains, locus YML032C, strain rad52, hits give low values 0.991 | S. cerevisiae deletion strains, locus YML124C, strain tub3, hits give low values 0.996 | S. cerevisiae deletion strains, locus YMR078C, strain ctf18, hits give low values 1.01 | S. cerevisiae deletion strains, locus YMR223W, strain ubp8, hits give low values 0.999 | S. cerevisiae deletion strains, locus YMR263W, strain SAP30, hits give low values 1 | S. cerevisiae deletion strains, locus YMR307W, strain GAS1, hits give low values 0.987 | S. cerevisiae deletion strains, locus YNL067W, strain RPL9B, hits give low values 1 | S. cerevisiae deletion strains, locus YNL128W, strain TEP1, hits give low values 1.02 | S. cerevisiae deletion strains, locus YNL153C, strain GIM3, hits give low values 0.996 | S. cerevisiae deletion strains, locus YNL233W, strain BNI4, hits give low values 1.01 | S. cerevisiae deletion strains, locus YNL250W, strain rad50, hits give low values 0.99 | S. cerevisiae deletion strains, locus YNL271C, strain bni1, hits give low values 0.992 | S. cerevisiae deletion strains, locus YNL298W, strain CLA4, hits give low values 0.986 | S. cerevisiae deletion strains, locus YNL307C, strain MCK1, hits give low values 1.01 | S. cerevisiae deletion strains, locus YNL322C, strain KRE1, hits give low values 1.01 | S. cerevisiae deletion strains, locus YNR052C, strain pop2, hits give low values 1 | S. cerevisiae deletion strains, locus YOL006C, strain TOP1, hits give low values 1.02 | S. cerevisiae deletion strains, locus YOL012C, strain htz1 0.933 | S. cerevisiae deletion strains, locus YOL147C, strain pex11, hits give low values 0.996 | S. cerevisiae deletion strains, locus YOR061W, strain CKA2, hits give low values 1.01 | S. cerevisiae deletion strains, locus YOR069W, strain VPS5, hits give low values 1.01 | S. cerevisiae deletion strains, locus YOR136W, strain idh2, hits give low values 1 | S. cerevisiae deletion strains, locus YOR144C, strain elg1, hits give low values 0.996 | S. cerevisiae deletion strains, locus YOR184W, strain ser1, hits give low values 1.02 | S. cerevisiae deletion strains, locus YOR316C, strain cot1, hits give low values 1 | S. cerevisiae deletion strains, locus YPL055C, strain LGE1, hits give low values 1.03 | S. cerevisiae deletion strains, locus YPL241C, strain CIN2, hits give low values 1.01 | S. cerevisiae deletion strains, locus YPR119W, strain clb2, hits give low values 1 | S. cerevisiae deletion strains, locus YPR141C, strain kar3, hits give low values 0.996 | S. cerevisiae deletion strains, locus YPR163C, strain tif3, hits give low values 0.996 | S. cerevisiae deletion strains, locus YPR167C, strain met16, hits give low values 1.01 | S. cerevisiae deletion strains, strain wtn01, hits give low values 0.997 | S. cerevisiae strains, strain wild type, hits give low values 1.01
